Screen size: about 5,500 compounds; about 2,000 (36%) were called active. Not shown: some 18% with an inconclusive outcome. No stated cut-off is given here; in the data, active means normalized growth mostly below about 0.91 (no sharp cut-off); inconclusive means no clear call, values can overlap the other calls; inactive means mostly above about 0.92. The list shows a part of the results.
Experiment: chemical genetic growth profiling, strain panel (AID 1159580);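 further: tested at 20 µM; growth read once vehicle control cultures reached saturation at 30 °C; 1 = growth at the plate median or of vehicle wells; lower values mean less growth of the strain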
Conditions: S. cerevisiae deletion strains, growth OD
[1] = locus YGR078C, strain PAC10, hits give low values
[2] = locus YMR307W, strain GAS1, hits give low values

Measured: normalized growth

C[C@H](O)C(=O)C1=Nc2c(nc(N)[nH]c2=O)NC1
inactive: locus YAL013W, strain DEP1, hits give low values 0.952 | locus YAL040C, strain CLN3, hits give low values 0.966 | locus YCL061C, strain MRC1 (second series), hits give low values 0.983 | locus YDR363W, strain ESC2, hits give low values 0.952 | locus YER002W, strain NOP16, hits give low values 1.04 | [1] 0.998 | locus YJR075W, strain HOC1, hits give low values 0.98 | locus YMR263W, strain SAP30, hits give low values 0.983 | [2] 0.983 | locus YNL175C, strain NOP13, hits give low values 1.01 | locus YNL197C, strain WHI3, hits give low values 1.01 | locus YNL224C, strain SQS1, hits give low values 0.997 | locus YNL322C, strain KRE1, hits give low values 0.955 | locus YOR083W, strain WHI5 (second series), hits give low values 0.996 | locus YPL055C, strain LGE1, hits give low values 0.971

C=C1CCC2(OC1)OC1CC3C4CC=C5CC(O)CC(O)C5(C)C4CCC3(C)C1C2C (centres undefined)
inactive: locus YAL021C, strain ccr4, hits give low values 0.929 | locus YAL030W, strain snc1, hits give low values 1.01 | locus YBL061C, strain skt5, hits give low values 1.01 | locus YBR023C, strain chs3, hits give low values 0.976 | locus YBR171W, strain sec66, hits give low values 1.01 | locus YBR231C, strain swc5, hits give low values 1.03 | locus YBR279W, strain paf1, hits give low values 0.995 | locus YCL011C, strain gbp2, hits give low values 0.914 | locus YCL016C, strain dcc1, hits give low values 0.979 | locus YCL069W, strain vba3, hits give low values 0.939 | locus YCR088W, strain abp1, hits give low values 0.984 | locus YDL005C, strain med2, hits give low values 0.995 | locus YDL040C, strain nat1, hits give low values 1.01 | locus YDR001C, strain nth1, hits give low values 1.01 | locus YDR069C, strain doa4, hits give low values 1.01 | locus YDR159W, strain sac3, hits give low values 0.916 | locus YDR195W, strain ref2 0.889 | locus YDR297W, strain sur2, hits give low values 1.01 | locus YDR334W, strain swr1, hits give low values 1.01 | locus YDR392W, strain spt3, hits give low values 0.819 | locus YEL003W, strain gim4, hits give low values 0.99 | locus YEL037C, strain rad23, hits give low values 1 | locus YEL061C, strain CIN8 (second series), hits give low values 0.94 | locus YER015W, strain faa2, hits give low values 1 | locus YER016W, strain bim1, hits give low values 0.992 | locus YER111C, strain swi4, hits give low values 0.958 | locus YER155C, strain BEM2 (second series), hits give low values 1.01 | locus YFR010W, strain ubp6, hits give low values 0.97 | locus YGL167C, strain pmr1, hits give low values 1.02 | locus YGL173C, strain kem1, hits give low values 1.01 | locus YGL227W, strain vid30, hits give low values 0.976 | locus YGL240W, strain doc1, hits give low values 1 | locus YHR013C, strain ard1, hits give low values 1.06 | locus YHR027C, strain rpn1, hits give low values 0.966 | locus YJL092W, strain hpr5, hits give low values 0.978 | locus YJL095W, strain BCK1 (second series), hits give low values 0.966 | locus YJL115W, strain asf1, hits give low values 1.01 | locus YJL154C, strain vps35, hits give low values 1 | locus YJL166W, strain qcr8, hits give low values 0.944 | locus YKL160W, strain elf1, hits give low values 0.986 | locus YKR026C, strain gcn3, hits give low values 0.994 | locus YKR091W, strain srl3, hits give low values 1.01 | locus YLL001W, strain dnm1, hits give low values 0.923 | locus YLL026W, hits give low values 0.98 | locus YLL041C, strain sdh2, hits give low values 1 | locus YLR027C, strain aat2, hits give low values 0.987 | locus YLR258W, strain gsy2, hits give low values 0.988 | locus YLR320W, strain mms22, hits give low values 0.929 | locus YLR342W, strain FKS1, hits give low values 1.01 | locus YLR357W, strain rsc2, hits give low values 1.07 | locus YLR370C, strain arc18, hits give low values 1.02 | locus YLR384C, strain iki3, hits give low values 1.01 | locus YML120C, strain ndi1, hits give low values 0.928 | locus YMR058W, strain fet3, hits give low values 0.959 | locus YMR125W, strain sto1, hits give low values 1 | locus YMR129W, hits give low values 1.01 | locus YMR231W, strain pep5, hits give low values 1.02 | locus YNL209W, strain ssb2, hits give low values 1.02 | locus YNL248C, strain rpa49, hits give low values 0.987 | locus YNL322C, strain KRE1 (second series), hits give low values 1 | locus YNR049C, strain mso1, hits give low values 1 | locus YOR001W, strain rrp6, hits give low values 0.944 | locus YOR070C, strain gyp1, hits give low values 0.997 | locus YOR080W, strain dia2, hits give low values 1.02 | locus YOR083W, strain WHI5, hits give low values 0.979 | locus YOR106W, strain vam3, hits give low values 0.911 | locus YOR265W, strain rbl2, hits give low values 1.01 | locus YOR290C, strain snf2, hits give low values 0.887 | locus YPL078C, strain atp4, hits give low values 0.929 | locus YPL106C, strain sse1, hits give low values 1.03 | locus YPL240C, strain hsp82, hits give low values 0.974
active: locus YAL026C, strain drs2, hits give low values 0.87 | locus YBR009C, strain hhf1, hits give low values 0.873 | locus YDR137W, strain rgp1, hits give low values 0.586 | locus YDR335W, strain msn5, hits give low values 0.899 | locus YGL253W, strain hxk2, hits give low values 0.855 | locus YHR142W, strain chs7, hits give low values 0.749 | locus YJL129C, strain trk1, hits give low values 0.853 | locus YJL164C, strain tpk1, hits give low values 0.886 | locus YLR262C, strain YPT6 (second series), hits give low values 0.548 | locus YMR205C, strain PFK2, hits give low values 0.865 | locus YNL071W, strain lat1, hits give low values 0.846 | locus YOR270C, strain vph1, hits give low values 0.771 | locus YPL051W, strain arl3, hits give low values 0.907

CC1CC[C@@]2(OC1)O[C@H]1CC3C4CC[C@@H]5CC(=O)CC[C@]5(C)C4CC[C@]3(C)[C@H]1[C@@H]2C (some centres undefined)
inactive: locus YBR021W, strain FUR4, hits give low values 1.01 | locus YBR229C, strain ROT2, hits give low values 1.01 | locus YCL029C, strain bik1, hits give low values 1.01 | locus YDL035C, strain GPR1, hits give low values 1.05 | locus YDL074C, strain BRE1, hits give low values 1.04 | locus YDL101C, strain DUN1, hits give low values 0.975 | locus YDL134C, strain PPH21, hits give low values 0.982 | locus YDL185W, strain tfp1, hits give low values 0.982 | locus YDL192W, strain arf1, hits give low values 1.01 | locus YDR101C, strain arx1, hits give low values 1.02 | locus YDR150W, strain NUM1, hits give low values 1 | locus YDR162C, strain NBP2, hits give low values 1 | locus YDR318W, strain mcm21, hits give low values 1 | locus YDR388W, hits give low values 0.993 | locus YDR502C, strain sam2, hits give low values 0.974 | locus YER110C, hits give low values 0.994 | locus YER155C, strain BEM2, hits give low values 0.985 | locus YER167W, strain BCK2, hits give low values 1 | locus YGL078C, strain dbp3, hits give low values 0.963 | locus YGL086W, strain mad1, hits give low values 0.989 | locus YGL248W, strain PDE1, hits give low values 0.973 | [1] 0.993 | locus YGR135W, strain pre9, hits give low values 0.948 | locus YGR252W, strain gcn5, hits give low values 0.997 | locus YHR079C, strain IRE1 (second series), hits give low values 0.996 | locus YHR094C, strain hxt1, hits give low values 0.985 | locus YHR129C, strain ARP1, hits give low values 0.996 | locus YHR200W, strain rpn10, hits give low values 0.987 | locus YIL066C, strain RNR3, hits give low values 1.02 | locus YIL073C, strain SPO22, hits give low values 0.983 | locus YIL125W, strain kgd1, hits give low values 1 | locus YIR030C, strain dcg1, hits give low values 0.98 | locus YJL095W, strain BCK1, hits give low values 0.977 | locus YJL134W, strain LCB3, hits give low values 0.991 | locus YJL168C, strain set2, hits give low values 0.986 | locus YJL187C, strain SWE1 (second series), hits give low values 0.968 | locus YKL009W, strain mrt4, hits give low values 0.986 | locus YKL068W, hits give low values 0.985 | locus YKL085W, strain MDH1 (second series), hits give low values 0.984 | locus YKL085W, strain MDH1, hits give low values 0.984 | locus YKR001C, strain vps1, hits give low values 0.986 | locus YLR039C, strain RIC1, hits give low values 0.996 | locus YLR058C, strain SHM2, hits give low values 0.999 | locus YLR102C, strain apc9, hits give low values 0.984 | locus YLR268W, strain sec22, hits give low values 1.04 | locus YLR342W, strain FKS1 (second series), hits give low values 1.07 | locus YLR371W, strain rom2, hits give low values 1.01 | locus YLR418C, strain cdc73, hits give low values 0.942 | locus YML016C, strain PPZ1, hits give low values 0.988 | locus YML032C, strain rad52, hits give low values 1.01 | locus YML124C, strain tub3, hits give low values 0.995 | locus YMR078C, strain ctf18, hits give low values 0.985 | locus YMR223W, strain ubp8, hits give low values 0.996 | [2] 0.94 | locus YNL067W, strain RPL9B, hits give low values 0.966 | locus YNL233W, strain BNI4, hits give low values 0.972 | locus YNL250W, strain rad50, hits give low values 0.929 | locus YNL271C, strain bni1, hits give low values 0.981 | locus YNL298W, strain CLA4, hits give low values 1 | locus YNL307C, strain MCK1, hits give low values 0.986 | locus YNR052C, strain pop2, hits give low values 0.972 | locus YOL006C, strain TOP1, hits give low values 1.16 | locus YOL012C, strain htz1 1.11 | locus YOL147C, strain pex11, hits give low values 1.01 | locus YOR061W, strain CKA2, hits give low values 1.01 | locus YOR069W, strain VPS5, hits give low values 0.989 | locus YOR136W, strain idh2, hits give low values 0.992 | locus YOR144C, strain elg1, hits give low values 0.992 | locus YOR184W, strain ser1, hits give low values 1.06 | locus YOR316C, strain cot1, hits give low values 0.986 | locus YPR119W, strain clb2, hits give low values 0.985 | locus YPR141C, strain kar3, hits give low values 0.973 | locus YPR163C, strain tif3, hits give low values 0.993 | locus YPR167C, strain met16, hits give low values 0.985 | strain wtn01, hits give low values 1.01
